{"source": "paper PMC5540273", "about": "(PLoS ONE, 2017);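 further: KINOMEscan kinase panel screen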"}
{"tested_on": "PIK3CB", "details": "concentration: 1 μM, replicates: in singlicate; n = 1", "units": {"%Inh": "%"}}
{"smiles": "COc1cc2ncn(-c3cc(OCCCc4ccccc4)c(C(N)=O)s3)c2cc1OC", "note": "[GSK205189]", "%Inh": 0}
{"smiles": "CCc1ccc(-c2ccc3c(c2)-c2nn(C)cc2S(=O)(=O)N3C)cc1", "%Inh": 0}
{"smiles": "Nc1n[nH]c2ncc(-c3ccccc3)cc12", "note": "[SB-517081]", "%Inh": 0}
{"smiles": "COc1ccc(CNC(=O)NC2CCN(c3ccnc(Nc4ccc(F)cc4)n3)C2)cc1", "note": "(stereo not shown) [GSK1379706]", "%Inh": 0}
{"smiles": "Cc1nn2c(=O)cc(N3CCOCC3)nc2n1Cc1cccc(Cl)c1Cl", "note": "[GSK2342769]", "%Inh": 89}
{"smiles": "Cn1c(=O)c(F)c(Nc2ccc(I)cc2F)c2c(=O)n(OC[C@H](O)CO)cnc21", "%Inh": 0}
{"smiles": "COC(=O)c1c(-c2ccccc2)c2cc(C)ccc2c(=O)n1Cc1ccccc1", "%Inh": 0}
{"smiles": "Nc1ncnc2c1ncn2-c1ccc(Cl)cc1", "note": "[AH2635]", "%Inh": 0}
{"smiles": "COc1cccc(C2=C(N(C)c3ccccc3)C(=O)NC2=O)c1", "note": "[SB-334865]", "%Inh": 0}
{"smiles": "COc1cc(Nc2nccc(N3CCC(NC(=O)C4COc5ccccc5O4)C3)n2)cc(OC)c1OC", "note": "(stereo not shown) [GSK1379761]", "%Inh": 0}
{"smiles": "COC(=O)c1c(-c2ccccc2)c2cc(Br)ccc2c(=O)n1Cc1ccc(NC(=O)CCC(=O)O)cc1", "%Inh": 24}
{"smiles": "Nc1ncnc2c1ncn2-c1cccc2ccccc12", "note": "[SKF-97184]", "%Inh": 0}
{"smiles": "COc1ccc(-c2cc3c(C)nc(N)nc3n([C@H]3CC[C@H](OCCO)CC3)c2=O)cn1", "%Inh": 100}
{"smiles": "CCC(=O)c1c(-c2ccccc2)c2cc(Cl)ccc2c(=O)n1Cc1cc(S(C)(=O)=O)n(CC(N)=O)n1", "%Inh": 0}
{"smiles": "Nc1nc(N)c2nc(-c3ccccc3)[nH]c2n1", "note": "[SKF-12778]", "%Inh": 0}
{"smiles": "FC(F)(F)c1ccc(-c2ncn(CCCN3CCOCC3)c2-c2ccncc2)cc1", "note": "[SB-217780]", "%Inh": 4}
{"smiles": "COc1cc(OC)cc(-c2cc3cnc(N)nc3nc2NC(=O)NC(C)(C)C)c1", "%Inh": 32}
{"smiles": "O=C(Nc1ccc2c(c1)OCO2)NC1CCN(c2ccnc(NCc3ccc(F)cc3)n2)CC1", "note": "[GSK1379859]", "%Inh": 0}
{"smiles": "O=C(NCc1cccs1)c1cc(C(=O)c2c(Cl)cccc2Cl)c[nH]1", "note": "[GW823670]", "%Inh": 0}
{"smiles": "COc1cc2nccc(Nc3ccc(OCc4ccc(NC(C)=O)cc4)cc3)c2cc1OC.Cl", "note": "[GW440135]", "%Inh": 0}
{"smiles": "COc1cc2ncn(-c3cc(OCc4ccncc4Br)c(C(N)=O)s3)c2cc1OC", "note": "[GW854278]", "%Inh": 0}
{"smiles": "CCn1c(-c2ccoc2)nc2cnccc21", "note": "[SB-733887]", "%Inh": 0}
